Most compounds without a hit are left out; they make up all but 3.1% or so of the library.
Mtb BioA inh: M. tuberculosis BioA enzyme inhibitors, primary screen, biochemical, plate reader, single point, HTS. 7,8-diaminopelargonic acid synthase BioA (Mycobacterium tuberculosis). purified M. tuberculosis BioA enzyme. inhibition, % at 9.99 µM. actives 0.096% (n = 360,000); in the data active means inhibition above about 40%
GDH-TPI counter-1: GDH-TPI coupling enzyme inhibitors, primary screen, artefact control for M. tuberculosis FBA inhibitor project, biochemical, absorbance, full deck; GDH-TPI coupled enzyme counterscreen, NADH absorbance; inhibition, % at 4.8 µM; actives 1.2% (n = 360,000); AID 588335, 2011; in the data active means inhibition above about 30%;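 further: 0% = DMSO wells and 100% = wells lacking the enzyme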
3CLpro inhibitor: SARS-CoV 3CLpro protease inhibitors, primary screen, biochemical, quenched FRET; Replicase polyprotein 1ab (Severe acute respiratory syndrome coronavirus), P0C6X7; recombinant SARS-CoV 3CLpro, quenched FRET peptide cleavage; inhibition, % at 6 µM; actives 0.14% (n = 290,000); AID 1706, 2009; in the data active means inhibition above about 12%
FadD28 FP inh: inhibitors of FadD28 bisubstrate probe binding, primary screen, biochemical, fluorescence polarization, single point. AID 588549, 2011. actives 0.22% (n = 360,000). Mycobacterium tuberculosis FadD28 fatty-acid-AMP ligase. inhibition, % at 12.5 µM; in the data active means inhibition above about 8.5%, passing the limit was not always enough
Mtb FBA inh: Mtb FBA enzyme inhibitors, primary screen, biochemical, fluorescence, strain H37Rv; inhibition, % at 1 µM; Fructose-bisphosphate aldolase (Mycobacterium tuberculosis (strain ATCC 25618 / H37Rv)), …; purified M. tuberculosis FBA, fluorescence read-out; actives 2.3% (n = 360,000);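 further: 0% = vehicle and 100% = reference inhibitor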
Target sequence (P9WQA3 whole entry, looked up): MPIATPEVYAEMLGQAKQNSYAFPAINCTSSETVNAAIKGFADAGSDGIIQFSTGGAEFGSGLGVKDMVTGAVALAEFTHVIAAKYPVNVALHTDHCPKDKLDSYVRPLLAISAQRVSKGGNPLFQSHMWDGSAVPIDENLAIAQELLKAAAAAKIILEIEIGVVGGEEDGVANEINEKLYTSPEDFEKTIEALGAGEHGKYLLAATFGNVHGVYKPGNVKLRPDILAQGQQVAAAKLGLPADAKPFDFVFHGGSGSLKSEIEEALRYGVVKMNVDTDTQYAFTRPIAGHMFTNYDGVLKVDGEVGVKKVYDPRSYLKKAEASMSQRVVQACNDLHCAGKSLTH
Mtb FBA inh conf: M. tuberculosis aldolase blockers, biochemical, fluorescence, strain H37Rv, confirmation. shares compounds with Mtb FBA inh. purified M. tuberculosis FBA, fluorescence read-out. inhibition, % at 1 µM. actives 78% (n = 5,600);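 further: 0% = vehicle wells and 100% = reference inhibitor wells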
GDH-TPI counter-2: GDH-TPI coupling enzyme inhibitors, artefact control for M. tuberculosis FBA inhibitor project, biochemical, fluorescence, high throughput | shares compounds with Mtb FBA inh | GDH-TPI coupled enzyme counterscreen | inhibition, % at 1 µM | actives 81% (n = 5,600); in the data active means inhibition above about 10%
Numbers without * were called inactive; · = no result shown; + = active, no number. Unless noted, no stated cut-off is given here; in the data, active means inhibition above about 27%; inactive means the rest.

SMILES | Mtb BioA inh | GDH-TPI counter-1 | 3CLpro inhibitor | FadD28 FP inh | Mtb FBA inh | Mtb FBA inh conf | GDH-TPI counter-2
COc1ccc(-c2sc3cc4c(cc3c2C#Cc2ccc(N)cc2)OCO4)cc1 | 0.0 | 26.0 | · | -3.4 | 66.4* | 69.5* | 65.9*
COc1ccc2oc3ccccc3c(=O)c2c1 | -0.9 | 9.7 | -3.6 | -1.2 | 101.3* | + | +
CCCc1cc(=O)oc2c(C)c(OCC(=O)N3CCC[C@@H]3C(=O)O)ccc12 | -0.1 | 18.6 | 2.9 | -0.7 | 43.2* | 55.3* | 45.4*
C=C(Cl)COc1ccc2c(CC)cc(=O)oc2c1 | 6.9 | 8.3 | -1.1 | -5.8 | 27.9* | + | +
CCc1cc(=O)oc2cc(OCC(=O)N3CCC[C@H]3C(=O)O)ccc12 | -2.1 | 14.7 | -4.1 | 0.5 | 35.4* | + | +
O=c1[nH]c2cc3c(cc2cc1CN(CCN1CCOCC1)C(=S)NCC1CCCO1)OCO3 (configuration not stated) | -3.6 | 16.1 | -1.1 | -1.9 | 34.4* | 124.4* | 125.0*
CCOC(=O)N1CCN(C(=O)c2cn(C)c(=O)c3c2c2ccccc2n3C)CC1 | 2.7 | 15.6 | 1.2 | -0.1 | 40.5* | 128.4* | 107.5*
CCc1nnc(N/N=C/c2cc(Br)c(O)cc2O)n1N | -2.4 | 24.3 | 1.4 | 1.3 | -1.7 | · | ·
CC1Cc2cc(/C(O)=C3/C(=O)C(=O)N(CCCn4ccnc4)C3c3ccc([N+](=O)[O-])cc3)ccc2O1 (configuration not stated) | 1.1 | 12.6 | · | -2.0 | 2.1 | · | ·
COCCCNC(=O)/C(C#N)=C/c1c(N2CCN(C)CC2)nc2c(C)cccn2c1=O | 0.0 | 1.3 | 3.7 | 0.6 | 91.9* | 55.6* | 43.7*
Cc1ccc2[nH]c3c(NCc4ccco4)ncnc3c2c1 | 6.3 | 9.6 | -0.9 | -3.9 | 42.3* | -1.9 | -7.1
O=C1c2cccc3cccc(c23)C(=O)N1OS(=O)(=O)c1ccc(Cl)cc1 | · | 5.2 | 1.0 | -2.7 | -3.1 | · | ·
CCCC(O)(c1ccc(Cl)cc1)C(CN1CCOCC1)c1ccc(Cl)cc1 (configuration not stated) | -0.8 | 2.6 | -3.9 | -0.6 | 30.5* | 97.4* | 69.8*
C=CCn1c(SCC(=O)NC2CCS(=O)(=O)C2)nnc1-c1cc2c(s1)CCC(CC)C2 (configuration not stated) | · | 1.1 | 4.5 | -1.8 | 3.2 | · | ·
COc1cccc(CNC(=O)C[C@@H]2CC[C@H]3[C@H](COc4ccc(NC(C)=O)cc4C(=O)N3C)O2)c1 | 0.2 | · | · | · | · | · | ·
Cc1nccc(-c2ccc3c(c2)OCO3)n1 | · | 9.2 | -0.4 | 1.0 | 28.7* | 68.4* | 48.1*
c1csc(-c2nnsc2-c2nc3ccccc3[nH]2)c1 | -0.9 | 3.5 | -0.1 | -5.8 | -0.8 | · | ·
O=C(Nc1ccc2c(c1)OCO2)N[C@H]1CC[C@@H](CCNC(=O)C2CCCCC2)O[C@H]1CO | -1.8 | · | · | · | · | · | ·
N#Cc1c(SCC(=O)Nc2nc3ccc(Br)cc3s2)sc2c(O)cc(=O)[nH]c12 | -1.6 | 23.8 | -4.6 | 0.0 | 4.7 | · | ·
Cc1cccn2c(=O)c3cc(C(=O)NCCc4ccccc4)c(=N)n(Cc4ccco4)c3nc12 | -1.2 | -2.3 | 1.8 | -2.1 | 30.2* | + | +
O=c1[nH]c2ccccc2nc1-c1cccs1 | -1.9 | 14.7 | 3.8 | -0.1 | 103.9* | 142.6* | 106.6*
COn1c(-c2ccccc2)nc2c1CCc1c-2no[n+]1[O-] | -2.0 | 6.8 | 4.3 | -1.3 | -1.4 | · | ·
CSc1ccccc1OCc1cc(C(=O)N(C)Cc2cc(C)[nH]n2)no1 | 1.6 | 8.4 | -3.9 | -2.3 | 1.1 | · | ·
Cc1cc(C(=O)OCC(=O)N2CC(C)OC(C)C2)c2ccccc2n1 (configuration not stated) | 0.4 | 4.2 | · | 0.3 | 1.0 | · | ·
O=Cc1cn(-c2ccccc2)nc1-c1cc2cc(O)ccc2oc1=O | · | 33.5* | 5.0 | -2.9 | 32.2* | 81.6* | 57.2*
SMILES | Mtb BioA inh | GDH-TPI counter-1 | 3CLpro inhibitor | FadD28 FP inh | Mtb FBA inh | Mtb FBA inh conf | GDH-TPI counter-2
COc1ccc(-c2c(C)oc3c(CN4CCCC(C)C4)c(O)ccc3c2=O)cc1OC (configuration not stated) | 2.5 | 18.2 | 3.0 | -0.6 | 38.5* | -0.1 | -2.1
O=c1nc(N/N=C/c2ccccn2)cn[nH]1 | · | 24.9 | 2.1 | -0.6 | -1.2 | · | ·
COc1ccc(-c2cn3ccc4ccccc4c3n2)cc1 | -0.9 | 13.3 | -4.6 | -1.4 | 44.0* | 2.3 | -3.6
C[C@@H]1CN([C@H](C)CO)S(=O)(=O)c2ccc(-c3ccc(C#N)cc3)cc2O[C@H]1CN(C)C | 5.3 | · | · | · | · | · | ·
Cc1noc(C)c1S(=O)(=O)N1CCCC(C(=O)NC2CCCCC2)C1 (configuration not stated) | -0.9 | 0.7 | 0.2 | -1.4 | 1.1 | · | ·
COc1ccc(/C=N/NC(=O)c2cc(C3CC3)[nH]n2)cc1OC | 0.4 | 11.5 | -0.3 | -3.4 | -0.7 | · | ·
CCCc1nc2oc3c(NCCN(C)C)ncnc3c2c2c1CCCC2 | 2.2 | 5.9 | -1.2 | -7.8 | 21.6 | · | ·
C[C@@H]1CN([C@@H](C)CO)C(=O)c2cc(NC(=O)Nc3ccc(C(F)(F)F)cc3)ccc2O[C@H]1CN(C)S(=O)(=O)c1cccs1 | -2.1 | · | · | · | · | · | ·
CNc1cc(-c2cccc(OC)c2F)nc2ccnn12 | 0.7 | 7.1 | · | -2.5 | 109.1* | 89.5* | 62.4*
Cc1cc(NS(=O)(=O)c2ccc(NC(=O)c3cnc4sccn4c3=O)cc2)nc(C)n1 | -1.5 | 20.2 | -4.0 | 0.1 | 2.2 | · | ·
O=C(C[C@H]1CC[C@@H](NC(=O)Nc2ccc(C(F)(F)F)cc2)[C@H](CO)O1)NCc1ccccn1 | -0.9 | · | · | · | · | · | ·
Cc1ccc(S(=O)(=O)N2CCCCC2)cc1NC(=O)CNc1ccccc1N1CCCC1=O | 9.2 | -4.2 | · | · | 0.3 | · | ·

Screens as filed in PubChem.
